Test systems include SR leukemia; RPMI-8226 leukemia; OVCAR-8 ovarian; OVCAR-5 ovarian; OVCAR-4 ovarian; SK-OV-3 ovarian; IGROV1 ovarian; OVCAR-3 ovarian; HS 578T breast; NCI/ADR-RES ovarian; T-47D breast; BT-549 breast; MDA-MB-435 melanoma; SW-620 colon; MCF7 breast; HCT-116 colon; HCC-2998 colon; KM12 colon.
Holding throughout (assay): NCI-60 one-dose screen, 48 h (100 = growth as untreated, 0 = no growth, -100 = all killed)
Holding throughout (conditions): 10 µM unless noted

About 83,000 compounds went through this panel and 20% of them were active in at least one assay; those are over-represented in the sample as a whole.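 Negative percent growth values reflect cell death: -40 means 40% of the cells present at the start died, and -100 means all died.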 Unmarked numbers belong to inactive results. Active and inactive are the calls of the source. The calls were made as follows: active = growth percent below 10; inactive = the rest.

In the case of `CCO/C=N/C1=C(C#N)C(c2ccc(Cl)cc2)c2sc3c(CC)cccc3c2O1` (stereo not drawn), the growth was 18% with SR leukemia; 9.39% (active) with RPMI-8226 leukemia; 28.5% with OVCAR-8 ovarian; 36.9% with OVCAR-5 ovarian; 76.5% in the test on OVCAR-4 ovarian; 58.2% in the test on SK-OV-3 ovarian. For the same molecule, the growth was 23% in the test on IGROV1 ovarian; -20.5% (active) with OVCAR-3 ovarian; 18.4% in the test with HS 578T breast; 14.9% in the test with NCI/ADR-RES ovarian; 26.9% with T-47D breast; 59.6% in the test on BT-549 breast. Also, the growth in the test on MDA-MB-435 melanoma was -43.2% (active); in the test with SW-620 colon it was 32.3%; in the test on MCF7 breast, 16.2%; in the test with HCT-116 colon it was 23.1%; with HCC-2998 colon it was 23.6%; in the test on KM12 colon, 15.3%.
Take `NC(N)=Nc1ccc(Oc2cccc(NC(N)=Nc3ccc(I)cc3F)c2)cc1`: the growth with SR leukemia is 48.1%; with RPMI-8226 leukemia, 62.3%; in the test on OVCAR-8 ovarian it was 90.5%; in the test with OVCAR-5 ovarian, 65.5%; with OVCAR-4 ovarian, 81.3%; in the test on SK-OV-3 ovarian it was 70.1%. In addition, the growth is 32.9% in the test on IGROV1 ovarian; 75.7% with OVCAR-3 ovarian; 61.1% in the test on HS 578T breast; 100% in the test on NCI/ADR-RES ovarian; 75.3% with T-47D breast; 87.6% with BT-549 breast. For the same molecule, the growth with MDA-MB-435 melanoma is 85%; in the test with SW-620 colon, 89.5%; in the test on MCF7 breast, 63.3%; with HCT-116 colon, 90.5%; with HCC-2998 colon, 102%; in the test with KM12 colon, 79.3%.
`Cn1ccnc1C(=O)/C=C/c1ccc(CNC(=O)c2ccc(F)cc2)cc1`: the growth in the test with SR leukemia is 8.69% (active); with RPMI-8226 leukemia it was 13%; in the test with OVCAR-8 ovarian, 47.1%; in the test with OVCAR-5 ovarian it was 17.4%; with OVCAR-4 ovarian, 42%; in the test on SK-OV-3 ovarian it was 77.8%. Also, the growth in the test on IGROV1 ovarian is 23.1%; in the test on OVCAR-3 ovarian it was 15.1%; in the test on HS 578T breast, 40.4%; with NCI/ADR-RES ovarian, 18.9%; with T-47D breast, 33.4%; with BT-549 breast it was 43.2%. For the same molecule, the growth with MDA-MB-435 melanoma was 44.1%; with SW-620 colon, 9.37% (active); in the test on MCF7 breast, 11.6%; in the test with HCT-116 colon, 13.2%; in the test on HCC-2998 colon it was 35.9%; in the test with KM12 colon, 22.1%.
On to `Cc1cc(C)n(C(=O)c2sc(=S)n(-c3ccccc3)c2N=Nc2c(N)n[nH]c2N)n1`, for which the growth in the test on SR leukemia was 86.4%; with RPMI-8226 leukemia, 108%; in the test on OVCAR-8 ovarian it was 101%; with OVCAR-5 ovarian, 101%; in the test with OVCAR-4 ovarian it was 115%; with SK-OV-3 ovarian, 109%. Moreover, the growth with IGROV1 ovarian is 99.8%; in the test on OVCAR-3 ovarian, 119%; in the test on HS 578T breast, 113%; in the test with NCI/ADR-RES ovarian, 115%; in the test on T-47D breast, 117%; with BT-549 breast it was 107%. Moreover, the growth was 104% in the test with MDA-MB-435 melanoma; 102% with SW-620 colon; 96.7% with MCF7 breast; 100% with HCT-116 colon; 110% in the test on HCC-2998 colon; 107% with KM12 colon.
Turning to `N#Cc1cccc(CN2CCC3=C(C2)C(=O)N(Cc2ccc(Cl)cc2)C2=NCCN23)c1`, the growth was 32.9% in the test with SR leukemia; 17% in the test on RPMI-8226 leukemia; 20.2% in the test on OVCAR-8 ovarian; 38.6% with OVCAR-5 ovarian; 20.4% in the test on OVCAR-4 ovarian; 27.8% in the test on SK-OV-3 ovarian. Moreover, the growth with IGROV1 ovarian was 54.4%; in the test on OVCAR-3 ovarian, 23.4%; with HS 578T breast, 45.5%; in the test with NCI/ADR-RES ovarian, 13.5%; in the test on T-47D breast, 23.7%; with BT-549 breast, 45.4%. Besides, the growth in the test with MDA-MB-435 melanoma is 19.9%; with SW-620 colon, 33%; in the test with MCF7 breast it was 14.1%; in the test with HCT-116 colon it was 19.6%; with HCC-2998 colon, 17.6%; with KM12 colon it was 40.9%.
As to `COc1c(N2CC3CCCNC3C2)c(F)cc2c(=O)c(C(=O)N/N=C/c3ccc4c(c3)OCO4)cn(C3CC3)c12` (stereo not drawn), the growth in the test on SR leukemia is -24.3% (active); with RPMI-8226 leukemia, 60.9%; in the test with OVCAR-8 ovarian it was 54%; in the test with OVCAR-5 ovarian it was 87.3%; in the test on OVCAR-4 ovarian, 90.5%; in the test with SK-OV-3 ovarian, 99.7%. Moreover, the growth in the test on IGROV1 ovarian is 51%; with OVCAR-3 ovarian, 29.4%; with HS 578T breast, 103%; in the test on NCI/ADR-RES ovarian, 63.6%; in the test with T-47D breast, 76.7%; in the test with BT-549 breast, 94.9%. In addition, the growth is 102% in the test on MDA-MB-435 melanoma; 47.1% in the test with SW-620 colon; 32.7% in the test on HCT-116 colon; 54.8% in the test with HCC-2998 colon; 88% in the test with KM12 colon.
For `COC(=O)C(Cc1ccccc1)Nc1nc(NC(Cc2ccccc2)C(=O)OC)nc(N2CCOCC2)n1` (stereo not drawn), the growth was 100% with SR leukemia; 98.5% in the test on RPMI-8226 leukemia; 99.6% in the test with OVCAR-8 ovarian; 106% in the test on OVCAR-5 ovarian; 107% with OVCAR-4 ovarian; 103% in the test with SK-OV-3 ovarian. The growth was 98.6% with IGROV1 ovarian; 111% with OVCAR-3 ovarian; 101% with HS 578T breast; 111% in the test with NCI/ADR-RES ovarian; 101% in the test on T-47D breast; 112% in the test on BT-549 breast. Moreover, the growth in the test on MDA-MB-435 melanoma was 105%; with SW-620 colon, 112%; in the test on MCF7 breast, 97.8%; in the test on HCT-116 colon, 99.2%; with HCC-2998 colon it was 110%; with KM12 colon it was 99.7%.
Regarding `Cn1ccnc1C(=O)/C=C/c1ccc(CNC(=O)c2ccc(Cl)cc2)cc1`, the growth in the test with SR leukemia is 4.17% (active); in the test on RPMI-8226 leukemia, -13.7% (active); in the test with OVCAR-8 ovarian, 24.6%; in the test with OVCAR-5 ovarian, 11%; in the test on OVCAR-4 ovarian, 37.9%; in the test on SK-OV-3 ovarian, 43.1%. The growth in the test with IGROV1 ovarian was 12.2%; in the test with OVCAR-3 ovarian, 17%; with HS 578T breast it was 28.1%; with NCI/ADR-RES ovarian it was 10.4%; in the test on T-47D breast it was 34%; in the test with BT-549 breast, 16.5%. For the same molecule, the growth with MDA-MB-435 melanoma was 22.6%; with SW-620 colon, 9.22% (active); in the test on HCT-116 colon, -1.09% (active); with HCC-2998 colon it was 13.1%; in the test with KM12 colon, 9.07% (active).
As to `COc1ccc(/C=C(/C)c2ccc3ccc(OC)cc3[o+]2)c(O)c1`, the growth in the test with SR leukemia was 14.9%; in the test on RPMI-8226 leukemia, 58.4%; in the test on OVCAR-8 ovarian, 80.5%; with OVCAR-5 ovarian it was 98.5%; in the test with OVCAR-4 ovarian it was 84.5%; with SK-OV-3 ovarian, 98.6%. Also, the growth is 58% in the test on IGROV1 ovarian; 35.1% in the test with OVCAR-3 ovarian; 98.7% with HS 578T breast; 45.3% with NCI/ADR-RES ovarian; 69.7% with T-47D breast; 87.9% in the test on BT-549 breast. Also, the growth was 38% with MDA-MB-435 melanoma; 30.1% with SW-620 colon; 30.7% in the test with MCF7 breast; 50.7% in the test with HCT-116 colon; 114% with HCC-2998 colon; 71.6% with KM12 colon.
In the case of `N#Cc1cccc(CN2CCc3ncn(Cc4ccc(Cl)cc4)c(=O)c3C2)c1`, the growth in the test with SR leukemia was 36.2%; in the test with RPMI-8226 leukemia it was 22.4%; in the test with OVCAR-8 ovarian, 24.3%; with OVCAR-5 ovarian, 23.8%; with OVCAR-4 ovarian, 16.5%; in the test with SK-OV-3 ovarian it was 22.8%. Also, the growth was 44.1% with IGROV1 ovarian; 21.7% with OVCAR-3 ovarian; 35.9% in the test with HS 578T breast; 14.7% with NCI/ADR-RES ovarian; 30.7% in the test with T-47D breast; 29.7% in the test on BT-549 breast. Moreover, the growth is 18.4% with MDA-MB-435 melanoma; 33.2% in the test on SW-620 colon; 15.5% with MCF7 breast; 19.5% in the test with HCT-116 colon; 13.9% in the test on HCC-2998 colon; 29.7% in the test with KM12 colon.
